Assay outcomes deposited in PubChem by National Center for Advancing Translational Sciences (NCATS).
An excerpt weighted towards active compounds, which were near 1.3% of everything screened.
IL2 activator: IL-2 activation; AID 652025; activation, % (series mostly up to about 46 µM); hit rate 0.065% among 360,000; IL-2 activation reporter assay, cell-based qHTS; stimulated with anti-CD3/CD4/CD28 beads; in transgenic mouse T cells; in the data active = activation above about 50%; inconclusive = mostly about 30% to 49%; note: 0% is about no effect
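Readout: EGFP and DsRed signals by fluorescent plate cytometry. Unstimulated transgenic mouse T cells received compound 60 min before antibody-bead stimulation, then incubated 18 h at 37 degrees C.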
TSG101-PTAP inh: blocks PTAP/TSG101 interaction to inhibit HIV-1 budding | Q99816 | Fluorescence polarization, FITC-PTAP peptide / Tsg101 binding | Potency, µM (doses to about 115 µM), for inactives: top-dose activity change, negative = inhibition, most hits filed as inhibitors | 340,000 tested, under 10 active | AID 493005; active = well fitted inhibition curve with a large enough effect in the main read-out, with a control signal flat, not every such curve was filed as active; inconclusive = small, poorly fitted or top-dose-only effect, or effect the other way, or a change in a side signal; inactive = no such curve, though single readings can be large or run the other way; note: potency is the fitted concentration of half-maximal effect; % of control where 0% means no effect
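Tsg101 binding domain (10 uM final) was mixed with compound and a FITC-labeled PTAP peptide (50 nM final) in HEPES pH 7.5 buffer with NaCl, Tween 20, EDTA and TCEP; fluorescence polarization was read after 20 min at r.t.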
TRPML1 ag: agonists of human TRPML1 channel; hit rate 0.12% among 410,000; TRPML1-expressing cells, Ca2+ dye fluorescence, FDSS; Q9GZU1; activation, % (no concentration beside the values); in the data active = activation above about 50%; inconclusive = mostly about 30% to 49%; note: 0% is about no effect
Target sequence (Q9GZU1 whole entry, looked up): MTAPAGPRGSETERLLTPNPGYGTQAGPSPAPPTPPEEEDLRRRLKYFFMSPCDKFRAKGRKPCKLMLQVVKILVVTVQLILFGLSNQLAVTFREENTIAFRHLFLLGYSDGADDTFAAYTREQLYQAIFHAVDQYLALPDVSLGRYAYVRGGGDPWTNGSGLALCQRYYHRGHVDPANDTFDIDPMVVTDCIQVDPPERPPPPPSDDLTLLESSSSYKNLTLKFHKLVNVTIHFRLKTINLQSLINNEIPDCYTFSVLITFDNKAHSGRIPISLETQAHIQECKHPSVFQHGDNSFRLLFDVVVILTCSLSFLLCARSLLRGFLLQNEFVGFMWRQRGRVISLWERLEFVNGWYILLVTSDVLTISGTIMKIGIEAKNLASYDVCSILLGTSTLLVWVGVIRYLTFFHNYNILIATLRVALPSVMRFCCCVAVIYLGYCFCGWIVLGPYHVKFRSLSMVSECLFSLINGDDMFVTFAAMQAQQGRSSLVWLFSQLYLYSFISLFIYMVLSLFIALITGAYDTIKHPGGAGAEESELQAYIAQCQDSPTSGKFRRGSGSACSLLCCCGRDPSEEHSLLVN
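In this qHTS format, compounds were pin-transferred onto Ca8-dye-loaded TRPML1-DL cells induced with Tet overnight, and intracellular Ca2+ fluorescence was recorded kinetically for 110 s after a 10 s baseline. A subsequent 4uM final 54-4 (EC80) addition followed by a second 110 s read served as the antagonist phase.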
BRCA1 expr up: increases BRCA1 expression | MCF7-BRCA1-FFLuc reporter, luminescence, 48 h; response scale: scaled: vehicle 0%, 10 µM genistein 100% | Potency, µM (series often up to 46.1 µM), for inactives: top-dose activation, actives largely listed as activators | hit rate 1.1% among 380,000 | AID 624202; note: potency is the fitted concentration of half-maximal effect; nearly all actives have a fitted effect of over 80% in size
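MCF7-BRCA1-FFLuc, 2000 cells/well; 2 h attach, 37 °C/5% CO2; compound 48 h; luciferase substrate 15 min; luminescence end-point. Norm. to genistein 10 microM max activation and DMSO; concentration-response curves fitted.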
PKM2 activator: activators of human pyruvate kinase M2. Potency, µM (highest dose often 57.5 µM), for the others: at the highest dose activation, most hits filed as activators. P14618. hit rate 0.34% among 260,000. purified PKM2, Kinase-Glo ATP luminescence, activation; response scale: 0% is enzyme alone, no compound; note: potency is the fitted concentration of half-maximal effect; % is set by controls: 0 for no effect and ±100 for the full control effect; nearly all actives have a fitted effect of over 55% in size
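ATP formation by purified human PK-M2, quantified via coupled luciferase luminescence after 1 h at room temperature with 0.1 mM ADP and 0.5 mM PEP final.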
TRPML1 inh: human mucolipin-1 channel inhibition. Q9GZU1. TRPML1-inducible cells, Ca2+ dye fluorescence, FDSS; active compounds read low; inhibition of EC80 agonist-evoked calcium signal. activity change, negative = inhibition, % (no concentration beside the values). hit rate 0.02% among 390,000; in the data active = activity change below about -50%; inconclusive = between about -30% and that limit;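 note: stimulus is agonist 54-4 at its EC80 concentration; % is set by controls: 0 for no effect and ±100 for the full control effect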
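Tet-induced TRPML1-DL cells loaded with Ca8 no-wash calcium dye were read kinetically on FDSS. Compound addition was followed by EC80 agonist 54-4 (4 uM final); inhibition was read over 110 s.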
* marks the source's active call; other numbers are inactive results. Unless noted, calls come from the whole dose curve; as a rule, active = well fitted activation curve with a large enough effect; inconclusive = small, poorly fitted or top-dose-only effect; inactive = no such curve, though single readings can be large or run the other way.

Results for CCOc1ccccc1N1CC(c2nc3ccccc3n2CCOc2ccccc2OC)CC1=O (stereo not given) ?
TRPML1 ag: 5; TRPML1 inh: 7

Results for Nc1cccc(/C=C2\C=Cc3ccccc32)c1 ?
TRPML1 ag: 0; BRCA1 expr up: -35%

What do the screens show for `CC(C)(C)n1ncc2c(=O)n(Cc3cccc(Cl)c3Cl)cnc21`?
TRPML1 ag: 2; TRPML1 inh: 4

Results for COc1cccc(/C=N/Nc2nc(Nc3ccccc3)nc(-n3nc(C)cc3C)n2)c1O ?
IL2 activator: 0; TSG101-PTAP inh: 0%; TRPML1 ag: 1; BRCA1 expr up: -70%; PKM2 activator: 5%; TRPML1 inh: -52*

What do the screens show for `CCCC1CCc2c(sc(NC(=O)c3cccs3)c2C(N)=O)C1` (stereo not given)?
IL2 activator: 1; TSG101-PTAP inh: 0%; TRPML1 ag: 0; BRCA1 expr up: 11µM*; PKM2 activator: -4%; TRPML1 inh: -6

What do the screens show for `O/N=C/c1ccc(OCc2ccccc2)c(Br)c1`?
IL2 activator: -2; TSG101-PTAP inh: -1%; TRPML1 ag: 2; BRCA1 expr up: inconclusive; PKM2 activator: 7%; TRPML1 inh: 46

How did Oc1c(C=Nc2ccccc2)sc(=S)n1Cc1ccccc1 do in these assays?
IL2 activator: 71*; TSG101-PTAP inh: 0%; TRPML1 ag: 4; BRCA1 expr up: 0%; PKM2 activator: -2%; TRPML1 inh: 10

What do the screens show for `Cc1ccc(OCC(=O)Nc2ccc(-c3nc4ccc(C)cc4o3)cc2)cc1`?
TRPML1 ag: 1; BRCA1 expr up: 0.89µM*; TRPML1 inh: -18

How did O=C(c1cc2cc(Cl)ccc2o1)N1CCCC1 do in these assays?
IL2 activator: 5; TSG101-PTAP inh: -2%; TRPML1 ag: 2; BRCA1 expr up: inconclusive; PKM2 activator: -3%; TRPML1 inh: 16

How did Cc1c(C(=O)Nc2ccc3nc(N4CCOCC4)sc3c2)oc2ccccc12 do in these assays?
IL2 activator: -1; TSG101-PTAP inh: 5%; TRPML1 ag: 55*; BRCA1 expr up: -37%; TRPML1 inh: -17

What do the screens show for `O=C(N/N=C/C(Br)=C/c1ccccc1)c1ccccc1F`?
IL2 activator: -5; TSG101-PTAP inh: 0%; TRPML1 ag: 0; BRCA1 expr up: inconclusive; PKM2 activator: -5%; TRPML1 inh: 6

What do the screens show for `CC(N=c1ccccn1C(=O)Nc1ccc(Cl)cc1)c1ccco1` (stereo not given)?
IL2 activator: 2; TSG101-PTAP inh: 4%; TRPML1 ag: 1; BRCA1 expr up: 10µM*; PKM2 activator: -12%; TRPML1 inh: 19

What do the screens show for `O=[N+]([O-])c1ccc(NCCNS(=O)(=O)c2ccccc2)c(C(F)(F)F)c1`?
IL2 activator: 0; TSG101-PTAP inh: -4%; TRPML1 ag: 8; BRCA1 expr up: -16%; PKM2 activator: 28µM*; TRPML1 inh: 48

Results for O=C(c1cc(-c2ccc(Cl)c(Cl)c2)on1)N1CCCC1 ?
PKM2 activator: -2%

How did CC1CC(C)(C)N(C(=O)CN2C(=O)c3ccccc3C2=O)c2ccccc21 (stereo not given) do in these assays?
IL2 activator: -1; TSG101-PTAP inh: -1%; TRPML1 ag: 94*; BRCA1 expr up: 1%; PKM2 activator: -6%; TRPML1 inh: -15

Results for O=C(Cn1c(=O)n(CCc2ccccc2)c(=O)c2cccnc21)Nc1ccc(F)cc1 ?
TRPML1 ag: -1; BRCA1 expr up: -4%; TRPML1 inh: 39

What do the screens show for `Cc1ccc(C(=O)Cc2cc3ccccc3oc2=O)c(C)c1`?
IL2 activator: 0; TSG101-PTAP inh: -4%; TRPML1 ag: 2; BRCA1 expr up: 4µM*; TRPML1 inh: -14

How did COc1ccc(N2CCN(Cc3nc4c(c(=O)[nH]c(=O)n4C)n3CC(C)C)CC2)cc1 do in these assays?
TRPML1 ag: 0; TRPML1 inh: -3
